DT40 TDP1 CPT: DT40-hTDP1 cell growth loss with CPT; chicken DT40 Tdp1-/-;hTDP1 cells + 20 nM CPT, ATP luminescence, 48 h; Potency, µM (titrated, usually from 46.2 µM), inactives show at the highest dose activity change, negative = growth inhibition, actives largely listed as inhibitors; 420,000 compounds, 12% hits; also: potency is read from the fitted curve at half-maximal effect; nearly all actives have a fitted effect of over 55% in size
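Chicken DT40 Tdp1-/- cells stably complemented with human TDP1 were seeded at 400 cells/well in medium containing 20 nM camptothecin, exposed to pin-transferred compounds, and grown at 37 °C for at least 48 hr. Viability was read as ATP luminescence.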
IL-1B inflam inh: inhibitors of inflammasome signaling (IL-1 beta secretion); THP-1 LPS/ATP IL-1B secretion, AlphaLISA, 16 h; hits give low values; activity change, % at 57.5 µM; 360,000 compounds, 4.7% hits; AID 743279; in the data active = activity change below about -50%; inconclusive = mostly about -30% to -49%
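Secreted IL-1B measured by AlphaLISA bead assay after 16 h compound exposure of THP-1 cells; compounds (final up to 57.5 uM) added 1 h before LPS (250 ng/mL) and ATP (1.25 mM) stimulation; lower signal means less secretion.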
DT40 TDP1 no CPT: qHTS for Inhibitors of human tyrosyl-DNA phosphodiesterase 1 (TDP1): qHTS in cells in absence of CPT; DT40 Tdp1-/- hTDP1 cells, no CPT, ATP luminescence, 48 h; Potency, µM (highest dose often 46.2 µM), for inactives: top-dose activity change, negative = growth inhibition, actives largely listed as inhibitors; AID 686978, 2013; 420,000 compounds, 15% hits; also: potency is read from the fitted curve at half-maximal effect; nearly all actives have a fitted effect of over 55% in size
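Seeded 400 DT40-hTDP1 cells/well (vehicle DMSO, no 20 nM CPT); pinned compounds; ≥48 hr at 37 °C; CellTiter-Glo luminescence as viability measure.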
ELG1 repair inh: blocks ELG1-dependent DNA repair in HEK293T cells; HEK293T ELG1-luciferase reporter, luminescence, 16 h; DNA damage induced by 5-fluorouridine; Potency, µM (series often up to 46.1 µM), for the others: at the highest dose activity change, negative = inhibition, most hits filed as inhibitors; 330,000 compounds, 2.3% hits; AID 504467; also: potency is read from the fitted curve at half-maximal effect; nearly all actives have a fitted effect of over 55% in size
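Step one: seed 2,000 cells per well. Step two: pin-transfer compound or DMSO alongside 5-fluorouridine. Step three: incubate 16 hr, 37 °C, 5% CO2. Step four: add ONE-Glo, wait 30 min, read luminescence.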
Gal4-VP16 FLuc: Gal4-VP16 reporter inhibition counter-screen. 310,000 compounds, 3.5% hits. Drosophila S2 Gal4-VP16 UAS-luciferase, luminescence, 20 h. Potency, µM (top dose mostly 53.6 µM), without a hit: top-dose activity, negative = inhibition, actives largely listed as inhibitors;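 also: Gal4-VP16 expression switched on by copper sulfate through the metallothionein promoter; potency is read from the fitted curve at half-maximal effect; nearly all actives have a fitted effect of over 50% in size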
RORg inh: inhibitors of mouse ROR gamma transcriptional activity; P51450; Drosophila S2 Gal4-RORgamma UAS-luciferase reporter, 20 h; Potency, µM (highest dose often 53.6 µM), without a hit: at the highest dose activity change, negative = inhibition, most hits filed as inhibitors; 310,000 compounds, 5.4% hits; AID 2551; also: potency is read from the fitted curve at half-maximal effect; nearly all actives have a fitted effect of over 60% in size
Target sequence (P51450 whole entry, looked up, the tested form may be a part): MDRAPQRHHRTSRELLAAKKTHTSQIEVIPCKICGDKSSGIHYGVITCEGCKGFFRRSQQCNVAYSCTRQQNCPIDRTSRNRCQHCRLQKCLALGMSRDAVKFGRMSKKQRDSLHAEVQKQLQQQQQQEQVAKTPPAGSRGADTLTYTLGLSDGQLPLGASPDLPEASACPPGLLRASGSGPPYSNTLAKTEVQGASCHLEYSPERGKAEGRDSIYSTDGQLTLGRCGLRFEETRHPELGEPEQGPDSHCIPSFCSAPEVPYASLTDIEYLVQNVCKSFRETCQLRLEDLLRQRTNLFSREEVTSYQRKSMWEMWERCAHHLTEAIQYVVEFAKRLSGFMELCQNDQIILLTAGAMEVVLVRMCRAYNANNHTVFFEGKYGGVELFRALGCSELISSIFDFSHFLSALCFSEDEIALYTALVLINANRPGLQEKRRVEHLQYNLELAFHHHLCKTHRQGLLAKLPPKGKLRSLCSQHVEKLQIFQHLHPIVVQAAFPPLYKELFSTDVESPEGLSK
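Read-out: Photinus luciferase luminescence; inhibitors lower reporter signal. Insect Schneider cells with Gal4-ROR gamma fusion under metallothionein promoter, UAS reporter; 700 uM final copper sulfate induction, 20 hr, ambient temperature.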
The depositor's hits bear a star; i = inactive; ? = inconclusive; . = no result given; [ ] = remark or other dose. An excerpt weighted towards active compounds, which were near 21% of everything screened. Unless noted, calls follow the shape of the dose curve; as a rule, active = well fitted curve in the direction sought with a large enough effect; inconclusive = small, poorly fitted or top-dose-only effect, or another doubt; inactive = no such curve, though single readings can be large; an effect the other way counts as inactive or inconclusive. % is scaled to controls: 0 for no effect and ±100 for the full control effect.

SMILES | DT40 TDP1 CPT | IL-1B inflam inh | DT40 TDP1 no CPT | ELG1 repair inh | Gal4-VP16 FLuc | RORg inh
Cc1noc(C)c1C(=O)N(CC(=O)Nc1ccc(Cl)c(C(F)(F)F)c1)Cc1ccco1 | -23% | -9 | -27% | -15% | . | .
CC(C)C(OC(=O)c1nsc(Cl)c1Cl)C(=O)NCc1ccccc1 (stereo unspecified) | -3% | -2 | 0% | 4% | 1% | -4%
C[C@]12c3[nH]c4cc(-c5ccco5)ccc4c3CCN1C(=O)[C@@H](CC(=O)NCCN1CCOCC1)C[C@@H]2C(=O)N1CCCCC1 | -28% | 0 | ? | 15% | . | .
CCOCCCNC(=O)NC(C)c1c(-n2cccc2)sc2c1CCN(CC)C2 (stereo unspecified) | 13µM* | . | 16µM* | . | . | .
O=C(Cn1c(=O)c2cccn2c2cccnc21)NCc1cccc(F)c1 | -25% | . | -29% | . | . | .
COc1ccc(C(C)(C)C)cc1NC(=O)CSc1ncn[nH]1 | 9% | 4 | -27% | ? | . | .
CC1CN(C(=O)COC(=O)c2cncc(Br)c2)CC(C)O1 (stereo unspecified) | -5% | -1 | 14% | . | . | .
Cc1ccc(S(=O)(=O)Nc2cc3c(cc2NCc2ccccc2)n(C)c(=O)n3C)c(C)c1 | 8.2µM* | . | 23µM* | . | . | .
CCN(CC(=O)Nc1ccc(NC(C)=O)cc1)C(=O)/C=C/c1ccco1 | -28% | 4 | 0% | 29% | . | .
O=C(Nc1ccc(CN2CCOCC2)cc1)c1ccc(-c2cccc(Cl)c2)o1 | ? | -60* | ? | ? | -14% | 19%
COc1ccc(CN2CCN(Cc3nc4ccccc4s3)CC2CCO)c(C)c1C (stereo unspecified) | ? | ? | 15µM* | 16µM* | 5% | ?
O=C(NCc1ccccc1CN1CCCC1)C1CCN(S(=O)(=O)c2ccc(F)c(F)c2)CC1 | -16% | -51* | -22% | 5% | . | .
COc1ccc(-n2ccnc(NCc3ccc(Cl)cc3)c2=O)cc1 | ? | . | 15µM* | . | . | .
CC(C)[C@H]1C(=O)Nc2ccccc2N1C(=O)N[C@@H](Cc1ccccc1)C(=O)N[C@H](C(=O)O)c1ccccc1 | 8% | 23 | -8% | ? | -1% | 26%
c1ccc2nc(-c3nc4ccccc4[nH]3)ccc2c1 | ? | 15 | 5.2µM* | ? | . | -29%[0.365 µM]
CC1(C(=O)NS(=O)(=O)c2ccc(F)cc2F)CCN1C(=O)Cc1cc(F)ccc1F (stereo unspecified) | -11% | 11 | -21% | . | . | .
Cc1ccc(OCC(=O)Nc2ccc3c(c2)nc(CCN2CCN(C)CC2)n3C)cc1 | ? | 23 | ? | -9% | -3% | 14%
CCOc1ccc(NC(=O)Cn2ccn(-c3ccc(F)c(F)c3)c(=O)c2=O)cc1 | 5% | . | -5% | . | . | .
Fc1ccc(NC(=S)Nc2cccc3ccccc23)cc1 | -14% | 6 | ? | ? | ? | ?
S=c1[nH]nc(-c2cc(-c3ccccc3)n[nH]2)n1/N=C/c1ccc(Cl)cc1 | -23% | 105 | -24% | 0% | ? | ?
Cc1ccc(NC(=O)Cc2nc(CN(C)CC(=O)Nc3ccc(C)cc3)cs2)cc1 | -6% | -15 | 1% | ? | . | .
COc1ccccc1C(=O)N1CCCN(C(=O)c2ccccc2OC)CC1 | -8% | -25 | 1% | -18% | 1% | 30%
Cc1nc2c(OCc3ccc(F)cc3)cccn2c1N(C)C(=O)CCC1CCCC1 | ? | -25 | 23µM* | . | . | .
COc1cccc(CNC(=S)Nc2cc(C)cc(C)c2)c1 | 3% | 9 | -8% | -3% | -16%[10 µM] | 4.5µM*
CCOc1cc(CNc2ccc(N3CCCCC3)cc2)cc(Br)c1OCC(=O)NC(C)(C)C | ? | -86* | 16µM* | -20% | -27% | -33%
SMILES | DT40 TDP1 CPT | IL-1B inflam inh | DT40 TDP1 no CPT | ELG1 repair inh | Gal4-VP16 FLuc | RORg inh
Cc1cc(C(=O)COc2cccnc2[N+](=O)[O-])c(C)n1-c1ccccc1F | 18µM* | -5 | 9.2µM* | ? | ? | 13%
O=C(Cc1ccccc1)NCCc1ccc(Cl)cc1Cl | 9% | 17 | -8% | 4% | -2% | 33%
O=C(NCc1c[nH]c2ccccc12)c1ccccc1 | 1% | 5 | -5% | . | . | .
CCCCn1cnc2c(SCc3ccccc3Cl)nc(N)nc21 | -4% | -87* | ? | . | . | .
COc1cccc(CN2C(=O)c3ccccc3C2C(=O)NCCc2ccccc2)c1 (stereo unspecified) | ? | . | -25% | . | . | .
CN(C)S(=O)(=O)c1ccc(S(=O)(=O)N(Cc2ccco2)Cc2ccccc2Cl)cc1 | 21µM* | 9 | 16µM* | 1% | 18% | -19%
O=C(N[C@@H]1c2ccccc2C2(CCN(Cc3c(O)ccc4ccccc34)CC2)[C@H]1O)c1ccccc1 | -11% | . | -24% | . | . | .
Cc1ccc(NS(=O)(=O)c2cccc(C(=O)NNC(=O)c3ccco3)c2)c(C)c1 | -23% | -7 | ? | 4% | . | .
O=C(Nc1cccc(S(=O)(=O)N2CCOCC2)c1)c1cnn2c(C(F)F)cc(-c3ccccc3)nc12 | ? | 42 | ? | ? | 5% | 7%
Cc1cc(C)cc(NC(c2cccc(Cl)c2)c2nnc(-c3ccccc3)o2)c1 (stereo unspecified) | -27% | . | ? | . | . | .
CN(c1ccc(C(=O)Nc2ccccc2Sc2ccccc2)cc1)S(C)(=O)=O | ? | -9 | 21µM* | -2% | -7% | 27%
O=C1OC(c2cccc([N+](=O)[O-])c2)C2(CCCC2)C(=O)C12CCCCC2 (stereo unspecified) | 23µM* | -9 | ? | 7% | -17% | ?
COc1cccc(C(=O)C2CCCN(Cc3cccn3-c3ccccn3)C2)c1 (stereo unspecified) | ? | ? | 18µM* | -14% | -9% | -1%
COc1ccccc1N1CCN(C(=O)C2CCCCN2S(=O)(=O)c2ccc(C)cc2)CC1 (stereo unspecified) | 18µM* | -4 | ? | ? | -5% | -10%
Cc1ccc(CN=C(N)Nc2nc(C)cc(C)n2)cc1 | 6.5µM* | -52* | 3.3µM* | ? | -2% | 1%
CCN(CC)C(=O)CSc1nc2ccsc2c(=O)n1CCCC(=O)NCCc1ccc(S(N)(=O)=O)cc1 | 4.1µM* | -10 | 29µM* | 1% | -1% | 13%
COc1ccc(-c2noc(N3CCC(C(=O)Nc4cc(OC)ccc4OC)CC3)n2)cc1 | 21µM* | -20 | 21µM* | ? | -9% | 20%
Cn1c(=O)c2c(nc(N3CCOCC3)n2CC(=O)c2ccccc2)n(C)c1=O | . | . | . | ? | -7% | 7%
CSCCC(NS(=O)(=O)c1ccccc1F)C(=O)N1CCCCCCC1 (stereo unspecified) | ? | 14 | -17% | -11% | -8% | -1%
Cc1ccccc1Nc1nc2ccccc2n1C(C)C | -16% | -4 | -15% | -1% | -4% | 10µM*
